Data from PubChem BioAssay (NCATS).
Results filed as inconclusive are left out. Values without a mark were called inactive. Activity calls are given as the source filed them. Calls come from the whole dose curve; as a rule, active = well fitted inhibition curve with a large enough effect; inconclusive = small, poorly fitted or top-dose-only effect; inactive = flat fitted curve, though single readings scatter.

Molecular target: Calcium and integrin-binding protein 1 (Homo sapiens) (UniProt Q99828)
Sequence (Q99828 whole entry, looked up): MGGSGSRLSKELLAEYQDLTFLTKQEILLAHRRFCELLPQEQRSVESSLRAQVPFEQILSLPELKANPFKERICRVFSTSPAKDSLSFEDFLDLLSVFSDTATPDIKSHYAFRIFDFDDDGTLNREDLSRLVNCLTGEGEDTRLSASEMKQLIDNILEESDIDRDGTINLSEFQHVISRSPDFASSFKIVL
Assay: Primary qHTS for Identification of Calcium Integrin Binding Protein 1 (CIB1) Competitor (AID 1508620);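 for activity change, negative = inhibition: GST tagged CIB1 binding a fluorescein labelled alphaIIb integrin peptide tracer; top concentration of the series differs between compounds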
Settings: CIB1-GST / FITC-alphaIIb peptide fluorescence polarization; series mostly up to 57.7 µM; activity change, negative = inhibition: at the top concentration
From the text: Assay Provider: Ulhas P. Naik, PhD Sidney Kimmel Medical College Thomas Jefferson University, Philadelphia, PA Primary function of platelets is to maintain hemostasis. At the site of vascular injury, platelets adhere to adhesive proteins such as collagen and von Willebrand factor. Adherent platelets are activated and generate soluble platelet agonists such as thrombin, ADP and thromboxane A2. Following exposure of circulating platelets to these agonists, results in platelet shape change, granule secretion and activation of platelet integrin alphaIIb-beta3. Ligand binding to activated integrin alphaIIb-beta3 triggers outside-in signaling, leading to platelet aggregation, stabilization of platelet plug, and clot retraction. Upon atherosclerotic plaque rupture also causes platelet plug formation, which underlies a number of cardiovascular diseases such as myocardial infraction and stroke. A number of anti-platelet drugs such as aspirin, clopidogrel, prasugrel, vorapaxar, and eptifibatide are currently available to prevent the thrombotic complications. However, these anti-platelet agents have several limitations including inherent variability in individual responses, developing resistance, and serious bleeding side effects. For these reasons they are not suitable for long-term protection. Based on the experiences with current anti-platelet drugs, it appears that the most useful therapeutic approach is to intersect the secondary responses such as integrin outside-in signaling or recruitment of platelets by TxA2 and secreted ADP. Compounds, which can largely preserve the primary hemostatic function of platelets but inhibit secondary response will be most desired therapeutic agents for treatment of cardiovascular disease. CIB1 is a calcium integrin binding protein, which specifically interact with the alphaIIb subunit of integrin alphaIIb-beta3. Binding of CIB1 to alphaIIb regulates the outside-in signaling in platelets, which is needed for thrombus stabilization and thrombus growth. […] Therefore, we propose that discovery of a small molecule that can prevent the association of CIB1 and alphaIIb-beta3 will be a potential anti-platelet agent that can block the thrombus formation without undue effect on hemostasis. Reference: [1] Naik MU, Nigam A, Manrai P, et al. CIB1 deficiency results in impaired thrombosis: the potential role of CIB1 in outside-in signaling through integrin alpha IIb beta 3. J Thromb Haemost.
PROTOCOL TABLES SEQUENCE No. (1, 2, 3, etc.); […] (e.g., Cells, Incubation, Reagent, etc.); VALUE and DESCRIPTION. 1; Reagent; 3 uL; Protein or buffer (4/3x) 2; Compound; 46 nL; Control inhibitor / compound library 3; Time; 15 min; Room temperature incubation 4; Reagent; 1 uL; Fluorescent labeled peptide (4x) 5; Time; 1000 rpm; Centrifuge 6; Time; 15 min; Room temperature incubation 7; Detection; Ex 480/ Em 540; ViewLux Fluorescence Read NOTES (numbers refer to sequence above) 1; Protein Mixture: C1B1-GST (final concentrations of 1 uM). […] 3; Room temperature incubation. 4; Fluorescent Labeled Peptide: FITC-aIIb (final concentration of 100 nM). Sequence of alphaIIb peptide: Acetyl-[…]-FITC (purity is 95.83%). 5; Centrifuge 1000 rpm (164 g) for 15 seconds. 6; Room temperature incubation. 7; ViewLux Fluorescent Polization Read: excitation = 480(20) / emission = 540(25) S and P; FITC Dichroic mirror.
% is set by controls: 0 for no effect and ±100 for the full control effect; potency is the fitted concentration of half-maximal effect.

SMILES	activity change, negative = inhibition [%]	Potency
COc1cc2c(cc1OC)CC(=O)N(CCCN(C)C[C@H]1Cc3cc(OC)c(OC)cc31)CC2	-6.59	
CC(C)c1onc(-c2c(Cl)cccc2Cl)c1COc1ccc(C=Cc2cccc(C(=O)O)c2)c(Cl)c1	-4.41	
Fc1ccc(C(c2ccc(F)cc2)N2CCN(CC=Cc3ccccc3)CC2)cc1		19.2 µM (active)
CN1C(=O)C(Cc2c[nH]c3ccccc23)NC1=S (stereo not given)		inactive
CC[C@H](NC(=O)[C@H](C)NC)C(=O)N1C[C@@H](O)C[C@H]1Cc1c(-c2[nH]c3cc(F)ccc3c2C[C@H]2C[C@H](O)CN2C(=O)[C@H](CC)NC(=O)[C@H](C)NC)[nH]c2cc(F)ccc12	-1.39	
COc1ccc(-c2cc3nccn3c(Nc3ncccc3C(N)=O)n2)cc1OC		inactive
C[C@@H](O[C@H]1OCCN(Cc2n[nH]c(=O)[nH]2)[C@@H]1c1ccc(F)cc1)c1cc(C(F)(F)F)cc(C(F)(F)F)c1	-11.9	
NC(=O)c1noc([C@H](CCCC2CCCCC2)CC(=O)NO)n1		inactive
Cc1cnc(CNC(=O)c2c(=O)c3ccc(N4CCCN(C)CC4)nc3n3c2sc2ccccc23)cn1		inactive
NS(=O)(=O)c1cc(Cl)c(Cl)c(S(N)(=O)=O)c1		inactive
CC(C)(OCc1nn(Cc2ccccc2)c2ccccc12)C(=O)O		inactive
Cc1cn([C@@H]2C[C@@H](O)[C@H](CO)O2)c(=O)[nH]c1=O	2.24	
CC=C1C2C=C(C)CC1(N)c1ccc(=O)[nH]c1C2 (stereo not given)	-12.2	
O=c1[nH]c(=O)n([C@H]2C[C@@H](O)[C@@H](CO)O2)cc1I	6.4	
CC1(C)OC2CC3C4CC(F)C5=CC(=O)C=CC5(C)C4C(O)CC3(C)[C@]2(C(=O)CO)O1 (stereo not given in full)	-3.64	
CCN1CCN(c2ccc(Nc3cc(N(C)C(=O)Nc4c(Cl)c(OC)cc(OC)c4Cl)ncn3)cc2)CC1		inactive
Fc1ccc(CNc2ncnc3ccc(F)cc23)cc1		inactive
CCOC(=O)N1c2ccc(C(F)(F)F)cc2[C@@H](N(Cc2cc(C(F)(F)F)cc(C(F)(F)F)c2)C(=O)OC)C[C@H]1CC	-1.72	
OC1CCC(Nc2ncc3nc(Nc4c(F)cc(F)cc4F)n([C@@H]4CCOC4)c3n2)CC1 (stereo not given in full)	-3.74	
CNC1CCC(N(Cc2cccc(-c3ccncc3)c2)C(=O)c2sc3ccccc3c2Cl)CC1 (stereo not given)		inactive

SMILES	activity change, negative = inhibition [%]	Potency
O=C1C(CCC(O)c2ccc(F)cc2)C(c2ccc(O)cc2)N1c1ccc(F)cc1 (stereo not given)	-6.43	
CCC(C)SSc1ncc[nH]1 (stereo not given)	-13.5	
COc1ccc(CCN(C)CCCOc2ccc(S(=O)(=O)c3[nH]c4ccccc4c3C(C)C)cc2)cc1OC	-4.05	
C[C@@H]1CC=CC=CC=CC=C[C@@H](O[C@@H]2O[C@H](C)[C@@H](O)[C@H](N)[C@H]2O)C[C@@H]2O[C@](O)(C[C@@H](O)C[C@@H]3O[C@@H]3C=CC(=O)O1)C[C@H](O)[C@@H]2C(=O)O	-6.44	
CC[C@H](C)C(=O)O[C@H]1C[C@H](O)C=C2C=C[C@H](C)[C@H](CC[C@@H](O)C[C@@H](O)CC(=O)O)[C@H]21	-8.51	
C#CCN(C)CC1=Cc2ccccc2Oc2ccccc21	5.24	
O=C(C=Cc1ccc(O)cc1)c1ccc(O)cc1O	4.46	
OC[C@H]1O[C@@H](O[C@H]2[C@@H](O)[C@@](O)(CO)O[C@@H]2CO)[C@H](O)[C@@H](O)[C@@H]1O	4.17	
CCCCC(C)(C)[C@H](O)C=C[C@H]1[C@H](O)CC(=O)[C@H]1CC=CCCCC(=O)O	5.31	
CN1c2ccccc2C(=O)N2CCc3c([nH]c4ccccc34)C21 (stereo not given)		inactive
CC(C)C[C@H](NC(=O)c1cc2ccccc2s1)C(=O)N1CCN(C(=O)[C@H](CO)NS(=O)(=O)c2ccc(Cl)cc2Cl)CC1	-1.26	
CC(=O)N1CCN(c2ccc(OCc3nn(C)c(C)c3-c3cccc4c(CCCOc5cc(C)c(Cl)c(C)c5)c(C(=O)O)n(Cc5cccnc5)c34)cc2)CC1	-7.58	
CCCCCCCCCCCCCC(=O)N[C@H](CO)[C@H](O)c1ccc([N+](=O)[O-])cc1	-0.414	
CC(=O)OCC(=O)[C@@]12OC(C)(C)O[C@H]1C[C@H]1[C@@H]3C[C@H](F)C4=CC(=O)C=C[C@]4(C)[C@@]3(F)[C@@H](O)C[C@@]12C	-0.152	
COc1ccc(Cn2ccc3ccc(C(=O)NO)cc32)cc1		inactive
CC(C)CN(C[C@@H](O)[C@H](Cc1ccccc1)NC(=O)O[C@H]1CO[C@H]2OCC[C@H]21)S(=O)(=O)c1ccc(N)cc1	-4.86	
CN1CCN(c2cccc(Nc3nc4c(-c5ccc(S(C)(=O)=O)cc5)cccn4n3)c2)CC1		inactive
Cc1cc2c(cc1C1(c3ccc(C(=O)O)cn3)CC1)C(C)(C)CCC2(C)C		inactive
CCCCC[C@H](O)C=C[C@H]1[C@H](O)CC(=O)[C@H]1CCCCCCC(=O)O	-8.85	
O=C(c1ccc(F)c(F)c1Nc1ccc(I)cc1F)N1CC(O)([C@H]2CCCCN2)C1	-0.49	
